# According to publication PMC7862700, “An all-to-all approach to the identification of sequence-specific readers for epigenetic DNA modifications on cytosine”:
# Assays:
# Test in all cases: DAPPL (digital affinity profiling via proximity ligation, sequencing); 10 mM Tris-HCl pH 7.5, 50 mM NaCl, 1 mM DTT, 4% glycerol, room temperature, 30 min; GST-TFs on glutathione beads, 16-mer random dsDNA library, 0.1% formaldehyde crosslink after washing; high values mean tight binding
# Conditions in all cases: protein: recombinant; tags: N-terminal GST; dsDNA, one strand shown
# FLI1 = target: T1, FLI1 (Homo sapiens, UniProt Q01543 1-452)
# T1 sequence: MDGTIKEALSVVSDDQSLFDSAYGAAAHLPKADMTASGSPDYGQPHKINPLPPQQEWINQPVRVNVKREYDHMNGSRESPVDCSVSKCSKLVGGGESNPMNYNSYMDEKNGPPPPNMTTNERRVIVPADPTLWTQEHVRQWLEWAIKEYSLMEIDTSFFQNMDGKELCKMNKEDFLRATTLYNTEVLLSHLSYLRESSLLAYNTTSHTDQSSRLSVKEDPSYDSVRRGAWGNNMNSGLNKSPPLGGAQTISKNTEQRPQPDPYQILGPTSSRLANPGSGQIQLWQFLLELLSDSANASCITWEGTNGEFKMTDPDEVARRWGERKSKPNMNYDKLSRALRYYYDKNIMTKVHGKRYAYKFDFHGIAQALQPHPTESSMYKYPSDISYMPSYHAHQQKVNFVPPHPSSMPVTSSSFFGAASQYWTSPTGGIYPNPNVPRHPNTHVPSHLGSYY
# Summary of the method: (§1)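 Beads coated with glutathione captured GST-fused human transcription factors that had been expressed in yeast, and the factors were then given DNA barcodes and pooled with a tag-only sample. The pools were incubated with 200 nmole of a random double-stranded 16-mer DNA library in Tris/NaCl/DTT/glycerol buffer for 30 min at room temperature, washed, crosslinked with 0.1% formaldehyde and proximity-ligated with BsaI/T4 ligase at 37 °C for 1 h. PCR amplification and Illumina NextSeq500 sequencing came last. Binding signal is each hexamer's read frequency for a factor divided by its frequency for the tag-only sample.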
# ELK1 = target: T2, ELK1 (Homo sapiens, UniProt P19419 1-428)
# T2 sequence: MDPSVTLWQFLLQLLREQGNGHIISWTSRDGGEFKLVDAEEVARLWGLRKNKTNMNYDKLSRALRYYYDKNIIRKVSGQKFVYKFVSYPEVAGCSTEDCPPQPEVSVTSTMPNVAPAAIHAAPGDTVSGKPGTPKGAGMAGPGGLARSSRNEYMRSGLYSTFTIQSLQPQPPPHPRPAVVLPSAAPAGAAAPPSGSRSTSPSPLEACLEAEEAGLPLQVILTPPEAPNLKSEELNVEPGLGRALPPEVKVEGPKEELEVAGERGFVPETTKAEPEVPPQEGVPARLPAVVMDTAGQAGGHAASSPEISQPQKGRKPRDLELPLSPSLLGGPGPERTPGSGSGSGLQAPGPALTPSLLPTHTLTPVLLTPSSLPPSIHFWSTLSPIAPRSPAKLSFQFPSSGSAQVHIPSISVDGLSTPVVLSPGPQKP
# Summary of the method: as §1
# GABPA = target: T3, GABPA (Homo sapiens, UniProt Q06546 1-454)
# T3 sequence: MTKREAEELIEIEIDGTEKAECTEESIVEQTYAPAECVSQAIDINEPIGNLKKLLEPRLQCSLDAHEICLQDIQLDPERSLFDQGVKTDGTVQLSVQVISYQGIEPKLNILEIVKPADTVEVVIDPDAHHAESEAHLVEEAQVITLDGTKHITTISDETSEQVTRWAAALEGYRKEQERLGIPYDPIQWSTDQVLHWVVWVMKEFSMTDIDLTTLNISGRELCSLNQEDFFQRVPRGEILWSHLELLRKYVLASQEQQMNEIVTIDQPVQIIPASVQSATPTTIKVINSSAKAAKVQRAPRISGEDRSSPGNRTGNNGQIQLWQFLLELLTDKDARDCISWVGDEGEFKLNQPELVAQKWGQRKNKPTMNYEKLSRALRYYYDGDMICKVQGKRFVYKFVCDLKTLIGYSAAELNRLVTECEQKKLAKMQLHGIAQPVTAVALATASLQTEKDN
# Summary of the method: as §1
# ERG = target: T4, ERG (Homo sapiens, UniProt P11308 1-479)
# T4 sequence: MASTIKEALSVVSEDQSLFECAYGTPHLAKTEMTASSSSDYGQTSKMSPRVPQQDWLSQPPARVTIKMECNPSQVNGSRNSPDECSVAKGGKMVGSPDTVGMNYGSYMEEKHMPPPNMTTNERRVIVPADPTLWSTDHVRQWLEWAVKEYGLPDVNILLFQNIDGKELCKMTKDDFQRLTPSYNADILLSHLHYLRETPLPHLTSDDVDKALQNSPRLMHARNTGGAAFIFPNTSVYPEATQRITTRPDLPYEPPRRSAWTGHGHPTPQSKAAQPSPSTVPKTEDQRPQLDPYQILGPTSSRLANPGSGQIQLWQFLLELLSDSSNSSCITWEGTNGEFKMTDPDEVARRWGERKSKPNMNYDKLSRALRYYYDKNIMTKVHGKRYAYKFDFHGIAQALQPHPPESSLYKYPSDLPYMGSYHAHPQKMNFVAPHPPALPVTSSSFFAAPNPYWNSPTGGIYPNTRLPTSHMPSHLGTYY
# Summary of the method: as §1
# ELF1 = ELF1 (Homo sapiens, UniProt P32519 1-619)
# Summary of the method: as §1
# EHF = target: T5, EHF (Homo sapiens, UniProt Q9NZC4 1-300)
# T5 sequence: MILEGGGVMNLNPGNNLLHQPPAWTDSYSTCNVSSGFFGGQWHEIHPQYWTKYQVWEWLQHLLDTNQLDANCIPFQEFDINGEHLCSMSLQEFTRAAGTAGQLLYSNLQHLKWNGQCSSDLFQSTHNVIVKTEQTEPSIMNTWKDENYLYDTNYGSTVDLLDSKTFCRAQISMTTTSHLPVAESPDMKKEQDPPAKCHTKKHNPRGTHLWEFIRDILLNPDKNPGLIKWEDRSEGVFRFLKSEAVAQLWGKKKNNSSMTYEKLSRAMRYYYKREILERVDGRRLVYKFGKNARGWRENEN
# Summary of the method: as §1
# SPI1 = SPI1 (Homo sapiens, UniProt P17947 1-270)
# Summary of the method: as §1
# SPIB = SPIB (Homo sapiens, UniProt Q01892 1-262)
# Summary of the method: as §1
# ELK3 = target: T6, ELK3 (Homo sapiens, UniProt P41970 1-407)
# T6 sequence: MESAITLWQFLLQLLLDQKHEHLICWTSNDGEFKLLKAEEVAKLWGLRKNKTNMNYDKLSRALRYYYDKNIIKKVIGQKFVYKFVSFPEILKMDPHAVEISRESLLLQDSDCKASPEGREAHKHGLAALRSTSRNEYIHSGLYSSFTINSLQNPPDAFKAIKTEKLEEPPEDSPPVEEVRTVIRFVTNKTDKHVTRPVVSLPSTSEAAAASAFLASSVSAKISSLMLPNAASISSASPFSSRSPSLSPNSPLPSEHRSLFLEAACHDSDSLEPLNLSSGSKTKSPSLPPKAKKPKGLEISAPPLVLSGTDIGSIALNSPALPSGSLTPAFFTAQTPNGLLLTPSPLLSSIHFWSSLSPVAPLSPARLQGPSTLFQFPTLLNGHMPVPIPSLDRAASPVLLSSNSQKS
# Summary of the method: as §1
# Sequence of ELF1 (P32519 whole entry): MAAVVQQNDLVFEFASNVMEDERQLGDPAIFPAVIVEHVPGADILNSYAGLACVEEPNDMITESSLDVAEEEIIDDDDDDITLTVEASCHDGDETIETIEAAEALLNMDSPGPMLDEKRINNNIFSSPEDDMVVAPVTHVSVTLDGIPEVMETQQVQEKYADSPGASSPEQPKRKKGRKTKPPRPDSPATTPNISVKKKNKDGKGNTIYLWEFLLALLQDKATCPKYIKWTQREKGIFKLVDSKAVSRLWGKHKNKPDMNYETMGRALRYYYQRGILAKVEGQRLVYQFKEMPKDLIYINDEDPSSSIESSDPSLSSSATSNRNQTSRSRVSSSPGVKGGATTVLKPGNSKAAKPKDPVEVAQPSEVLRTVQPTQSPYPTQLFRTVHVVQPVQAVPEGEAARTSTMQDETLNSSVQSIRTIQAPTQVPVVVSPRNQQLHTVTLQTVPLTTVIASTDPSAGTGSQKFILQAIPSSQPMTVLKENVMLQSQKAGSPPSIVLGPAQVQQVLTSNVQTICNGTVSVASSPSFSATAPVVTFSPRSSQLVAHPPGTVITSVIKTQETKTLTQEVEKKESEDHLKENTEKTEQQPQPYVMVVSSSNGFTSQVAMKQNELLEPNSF
# Sequence of SPIB (Q01892 whole entry): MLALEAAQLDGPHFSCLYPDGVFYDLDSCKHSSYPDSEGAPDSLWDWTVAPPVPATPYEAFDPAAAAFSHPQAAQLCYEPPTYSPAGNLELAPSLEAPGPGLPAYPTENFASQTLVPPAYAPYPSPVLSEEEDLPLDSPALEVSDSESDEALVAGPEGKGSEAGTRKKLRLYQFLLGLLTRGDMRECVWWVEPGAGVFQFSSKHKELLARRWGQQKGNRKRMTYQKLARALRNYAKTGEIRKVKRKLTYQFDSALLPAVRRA
sequence,measurement,setting,value
CCGTCT,binding signal,FLI1,"1.41 fold enrichment (6-mer frequency, TF over GST control)"
same,binding signal,ELK1,"1.32 fold enrichment (6-mer frequency, TF over GST control)"
same,binding signal,GABPA,"1.43 fold enrichment (6-mer frequency, TF over GST control)"
same,binding signal,ERG,"1.28 fold enrichment (6-mer frequency, TF over GST control)"
same,binding signal,ELF1,"1.46 fold enrichment (6-mer frequency, TF over GST control)"
same,binding signal,EHF,"1.34 fold enrichment (6-mer frequency, TF over GST control)"
same,binding signal,SPI1,"1.43 fold enrichment (6-mer frequency, TF over GST control)"
same,binding signal,SPIB,"1.45 fold enrichment (6-mer frequency, TF over GST control)"
same,binding signal,ELK3,"1.36 fold enrichment (6-mer frequency, TF over GST control)"
